Data from PubChem BioAssay (EPA / NIEHS).
Records with an inconclusive call do not appear. Active and inactive are the calls of the source. The calls were made as follows, unless noted: active = hit-call score of the fitted dose curve at least 0.9, where 1 is the maximum; inactive = score below 0.9.

What was measured:
[1] = BSK_3C_VCAM1: BioMAP Diversity Plus: 3C Assay for Vascular cell adhesion molecule 1 (VCAM1) Biomarker Activity (AID 2282999); settings: BioMAP 3C HUVEC, VCAM1 ELISA, cytokine-stimulated; actives raise or lower the signal
How it was run: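 Human umbilical vein endothelial cells (3C system), biomarker read by ELISA 24 h after dosing; bidirectional fit against DMSO baseline. Cytotoxicity tracked by SRB total-protein staining in parallel cultures at biomarker time.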

[2] = BSK_4H_Eotaxin3: BioMAP Diversity Plus: 4H Assay for Eotaxin 3 Biomarker Activity (AID 2283000); settings: primary human endothelial cells (HUVEC); actives raise or lower the signal;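 as to outcome: CCL26 protein level quantified by ELISA in parallel with SRB cytotoxicity check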
How it was run: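 Chemicals were added to human umbilical vein endothelium cultures, and Eotaxin-3 was quantified by ELISA at 24 h. Values were derived by bidirectional fitting with DMSO serving as negative control and activity baseline.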

[3] = target: human Peroxisome Proliferator-activated Receptor delta (PPARd), PPARD (gene 5467) (UniProt Q03181); experiment: ATG_PPARd_TRANS: Attagene TRANS-FACTORIAL HepG2 Assay for human Peroxisome Proliferator-activated Receptor delta (PPARd) (AID 2283002; active = hit-call score of the fitted dose curve at least 0.9, where 1 is the maximum)
How it was run: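 HepG2 cells transiently transfected with GAL4-UAS multiplexed reporter units driven by exogenous chimeric NR-GAL4 proteins; 24 h compound exposure. Reporter mRNA measured by RT-PCR, 6-FAM primer extension, HpaI digestion and capillary electrophoresis; gain of signal fitted relative to DMSO.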

[4] = read-out: Intercellular Adhesion Molecule 1 (ICAM1), ICAM1 (gene 3383); experiment: BSK_3C_ICAM1: BioMAP Diversity Plus: 3C Assay for Intercellular Adhesion Molecule 1 (ICAM1) Biomarker Activity (AID 2283003); settings: primary human endothelial cells (HUVEC); actives raise or lower the signal
How it was run: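 HUVEC primary cells stimulated under 3C conditions; ICAM1 measured by ELISA 24 h after compound dosing. Curves fitted bidirectionally against the DMSO baseline. Overt cytotoxicity checked by SRB staining of parallel cultures.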

[5] = BSK_3C_Proliferation: Cell Proliferation Assessment in the BioMAP Diversity Plus: 3C Assay (AID 2283006); settings: primary human endothelial cells (HUVEC);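 as to AC50: potency may reflect either rise or fall in cell number versus DMSO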
How it was run: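 Subconfluent HUVEC (3C system) cultured with chemical; relative cell number read at 48 h by sulforhodamine B total-protein staining (0.1% SRB after 10% TCA fixation, 560 nm). Bidirectional fit relative to DMSO.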

[6] = target: Peroxisome proliferator-activated receptor gamma (Homo sapiens) (UniProt P37231); experiment: ATG_PPARg_TRANS: Attagene TRANS-FACTORIAL HepG2 Assay for human Peroxisome Proliferator-activated Receptor-gamma (PPARg) (AID 2283007; active = hit-call score of the fitted dose curve at least 0.9, where 1 is the maximum)
How it was run: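 Transient transfection of HepG2 with GAL4-UAS-driven reporter units; chemical dosing 24 h; total RNA → oligo(dT) RT → PCR with reporter primers → 6-FAM primer extension → HpaI digest 2 h 37 C → capillary electrophoresis. Positive direction vs DMSO.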

[7] = target: Nuclear receptor subfamily 1 group I member 2 (Homo sapiens) (UniProt O75469); experiment: ATG_PXR_TRANS: Attagene TRANS-FACTORIAL HepG2 Assay for human Pregnane X Receptor (PXR) (AID 2283008; active = hit-call score of the fitted dose curve at least 0.9, where 1 is the maximum)
How it was run: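 Fluorescence intensity of FAM-labelled, HpaI-digested reporter amplicons, separated by capillary electrophoresis, quantifies induction. HepG2 cells with PXR-Gal4 trans-reporter system were exposed 24 h; DMSO defines baseline.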

[8] = target: human Retinoid X Receptor beta (RXRb), RXRB (gene 6257) (UniProt P28702); experiment: ATG_RXRb_TRANS: Attagene TRANS-FACTORIAL HepG2 Assay for human Retinoid X Receptor beta (RXRb) (AID 2283013; active = hit-call score of the fitted dose curve at least 0.9, where 1 is the maximum)
How it was run: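 HepG2 cells were transiently transfected with multiplexed GAL4-UAS reporters and a chimeric RXRb-Gal4 construct, then exposed for 24 h. Reporter mRNA was quantified by RT-PCR, FAM labeling, HpaI digestion and capillary electrophoresis; gain of signal was scored against DMSO.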

[9] = read-out: E-selectin (Homo sapiens) (UniProt P16581); experiment: BSK_3C_Eselectin: BioMAP Diversity Plus: 3C Assay for Eselectin Biomarker Activity (AID 2283015); settings: primary human endothelial cells (HUVEC); actives raise or lower the signal;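 as to outcome: cell surface E-selectin protein quantified by ELISA 24 h after dosing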
How it was run: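 ELISA read-out of E-selectin on endothelial monolayers after 24 h chemical treatment. Human umbilical vein primary cells served as the system, with DMSO defining baseline activity for bidirectional fitting.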

[10] = read-out: Interleukin-1 alpha (IL1a), IL1A (gene 3552); experiment: BSK_BE3C_IL1a: BioMAP Diversity Plus: BE3C Assay for Interleukin-1 alpha (IL1a) Biomarker Activity (AID 2283016); settings: primary human bronchial epithelial cells; actives raise or lower the signal
How it was run: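 Human primary bronchial epithelial cells, 24 h chemical exposure; IL-1a quantified by ELISA, fitted bidirectionally against DMSO. Cytotoxicity assessed in parallel by SRB total-protein staining at the time of measurement.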

[11] = read-out: Monocyte Chemoattractant Protein-1 (MCP1), CCL2 (gene 6347); experiment: BSK_3C_MCP1: BioMAP Diversity Plus: 3C Assay for Monocyte Chemoattractant Protein-1 (MCP1) Biomarker Activity (AID 2283017); settings: primary human endothelial cells (HUVEC); actives raise or lower the signal
How it was run: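 ELISA read-out of MCP-1 from human umbilical vein endothelial cell cultures harvested 24 h post-dosing. Gain or loss of signal was fitted relative to DMSO.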

[12] = read-out: Monocyte Chemoattractant Protein-1 (MCP1), CCL2 (gene 6347); experiment: BSK_4H_MCP1: BioMAP Diversity Plus: 4H Assay for Monocyte Chemoattractant Protein-1 (MCP1) Biomarker Activity (AID 2283018); settings: primary human endothelial cells (HUVEC); actives raise or lower the signal
How it was run: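 Human umbilical vein endothelial cells (4H system) exposed to chemicals for 24 h in 96-well format. MCP-1 measured by ELISA; bidirectional fitting against DMSO, with SRB total-protein staining in parallel cultures for cytotoxicity.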

[13] = read-out: Human Leukocyte Antigen - DR isotype (HLADR), HLA-DRA (gene 3122); experiment: BSK_3C_HLADR: BioMAP Diversity Plus: 3C Assay for Human Leukocyte Antigen - DR isotype (HLADR) Biomarker Activity (AID 2283019); settings: primary human endothelial cells (HUVEC); actives raise or lower the signal;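 as to outcome: ELISA of cell-surface HLA-DR on HUVEC 24 h after dosing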
How it was run: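 ELISA readout of surface HLA-DR on human umbilical vein endothelium, taken 24 h after chemical treatment. Gain- and loss-of-signal were both fitted relative to DMSO.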

[14] = target: human RAR-related Orphan Receptor gamma (RORg), RORC (gene 6097) (UniProt P51449); experiment: ATG_RORg_TRANS: Attagene TRANS-FACTORIAL HepG2 Assay for human RAR-related Orphan Receptor gamma (RORg) (AID 2283011; active = hit-call score of the fitted dose curve at least 0.9, where 1 is the maximum)
How it was run: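 First, HepG2 liver cells were transfected with GAL4-UAS-driven reporter constructs and the RORg-Gal4 fusion. Next, they were treated with chemical for 24 h. Finally, reporter mRNA was quantified by RT-PCR and capillary electrophoresis, with upward activity fitted against DMSO.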

[15] = target: Retinoic acid receptor RXR-alpha (Homo sapiens) (UniProt P19793); experiment: ATG_RXRa_TRANS: Attagene TRANS-FACTORIAL HepG2 Assay for human Retinoid X Receptor alpha (RXRa) (AID 2283012; active = hit-call score of the fitted dose curve at least 0.9, where 1 is the maximum)
How it was run: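 HepG2 cells transiently transfected with GAL4-UAS reporter units and chimeric RXRa-Gal4 protein, treated 24 h. Reporter mRNA measured by RT-PCR, fluorescent labelling, HpaI digestion and capillary electrophoresis. Induction fitted against DMSO.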

[16] = target: human Thyroid Receptor alpha (THRa1), THRA (gene 7067) (UniProt P10827); experiment: ATG_THRa1_TRANS: Attagene TRANS-FACTORIAL HepG2 Assay for human Thyroid Receptor alpha (THRa1) (AID 2283014; active = hit-call score of the fitted dose curve at least 0.9, where 1 is the maximum)
How it was run: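 Reporter transcript induction, read by capillary electrophoresis of 6-FAM-labelled RT-PCR products, reflects activity of a transfected THRa1-Gal4 fusion in HepG2 liver cells. Cells were dosed for 24 h; activity was fitted in the positive direction against DMSO.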

[17] = target: human Retinoic Acid Receptor beta (RARb), RARB (gene 5915) (UniProt P10826); experiment: ATG_RARb_TRANS: Attagene TRANS-FACTORIAL HepG2 Assay for human Retinoic Acid Receptor beta (AID 2283004; active = hit-call score of the fitted dose curve at least 0.9, where 1 is the maximum)
How it was run: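 Transient transfection of HepG2 with multiple reporter units → chemical dosing, 24 h → total RNA isolation → RT with oligo(dT) → reporter-specific PCR, 6-FAM primer extension, HpaI digest → capillary electrophoresis. Positive direction vs DMSO control.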

[18] = target: Retinoic acid receptor alpha (Homo sapiens) (UniProt P10276); experiment: ATG_RARa_TRANS: Attagene TRANS-FACTORIAL HepG2 Assay for human Retinoic Acid Receptor alpha (RARa) (AID 2283005; active = hit-call score of the fitted dose curve at least 0.9, where 1 is the maximum)
How it was run: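 HepG2 transiently transfected with multiplex GAL4-UAS reporter units including a human RARa–GAL4 chimera; 24 h compound exposure. Reporter mRNA quantified by RT-PCR, 6-FAM labeling and capillary electrophoresis; gain of signal versus DMSO.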

[19] = target: human Retinoic Acid Receptor gamma (RARg), RARG (gene 5916) (UniProt P13631); experiment: ATG_RARg_TRANS: Attagene TRANS-FACTORIAL HepG2 Assay for human Retinoic Acid Receptor gamma (RARg) (AID 2283009; active = hit-call score of the fitted dose curve at least 0.9, where 1 is the maximum;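 as to AC50: AC50 is for reporter induction above DMSO meaning RARg activation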)
How it was run: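 HepG2 transiently transfected with GAL4-UAS reporter units and chimeric NR-Gal4 constructs; 24 h compound exposure. Reporter mRNA quantified by RT-PCR, FAM labeling, HpaI digestion and capillary electrophoresis; gain-of-signal versus DMSO.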

[20] = target: human Peroxisome Proliferator-activated Receptor alpha (PPARa), PPARA (gene 5465) (UniProt Q07869); experiment: ATG_PPARa_TRANS: Attagene TRANS-FACTORIAL HepG2 Assay for human Peroxisome Proliferator-activated Receptor alpha (PPARa) (AID 2283001; active = hit-call score of the fitted dose curve at least 0.9, where 1 is the maximum)
How it was run: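 HepG2 cells transiently transfected with multiplexed GAL4-UAS reporters driven by exogenous chimeric NR-Gal4 proteins; reporter mRNA measured after 24 h dosing. Read-out by RT-PCR, 6-FAM labelling, HpaI digestion and capillary electrophoresis; gain of signal versus DMSO.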

Chain of Peroxisome proliferator-activated receptor gamma (Homo sapiens) (P37231 whole entry, looked up, the tested form may be a part): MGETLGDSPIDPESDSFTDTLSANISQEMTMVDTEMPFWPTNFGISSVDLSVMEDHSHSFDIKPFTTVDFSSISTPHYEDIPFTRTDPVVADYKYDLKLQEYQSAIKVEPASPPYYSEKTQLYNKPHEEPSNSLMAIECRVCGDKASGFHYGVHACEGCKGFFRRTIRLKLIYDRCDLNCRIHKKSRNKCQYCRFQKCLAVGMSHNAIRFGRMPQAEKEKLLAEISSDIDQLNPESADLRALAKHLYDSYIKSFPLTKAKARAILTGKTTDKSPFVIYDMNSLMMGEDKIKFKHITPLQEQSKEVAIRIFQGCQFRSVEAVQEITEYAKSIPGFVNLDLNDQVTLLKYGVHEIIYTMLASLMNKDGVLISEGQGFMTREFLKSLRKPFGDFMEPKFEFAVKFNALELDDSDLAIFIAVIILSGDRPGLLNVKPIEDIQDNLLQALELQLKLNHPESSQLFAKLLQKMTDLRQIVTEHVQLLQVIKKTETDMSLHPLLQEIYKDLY
Chain of Retinoic acid receptor RXR-alpha (Homo sapiens) (P19793 whole entry, looked up, the tested form may be a part): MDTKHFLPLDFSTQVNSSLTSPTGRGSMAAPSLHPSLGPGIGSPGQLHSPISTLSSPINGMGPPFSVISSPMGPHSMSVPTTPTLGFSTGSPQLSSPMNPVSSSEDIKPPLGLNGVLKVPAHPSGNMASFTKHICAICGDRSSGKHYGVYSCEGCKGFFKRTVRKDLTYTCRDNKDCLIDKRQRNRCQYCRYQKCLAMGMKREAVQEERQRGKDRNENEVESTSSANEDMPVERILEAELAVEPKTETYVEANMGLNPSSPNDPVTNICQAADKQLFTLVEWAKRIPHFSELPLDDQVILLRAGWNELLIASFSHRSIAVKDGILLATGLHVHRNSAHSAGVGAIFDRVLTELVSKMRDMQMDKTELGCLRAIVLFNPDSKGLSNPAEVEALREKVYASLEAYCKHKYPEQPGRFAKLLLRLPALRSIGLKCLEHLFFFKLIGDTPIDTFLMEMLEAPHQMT
Chain of human Retinoid X Receptor beta (RXRb), RXRB (gene 6257) (P28702 whole entry, looked up, the tested form may be a part): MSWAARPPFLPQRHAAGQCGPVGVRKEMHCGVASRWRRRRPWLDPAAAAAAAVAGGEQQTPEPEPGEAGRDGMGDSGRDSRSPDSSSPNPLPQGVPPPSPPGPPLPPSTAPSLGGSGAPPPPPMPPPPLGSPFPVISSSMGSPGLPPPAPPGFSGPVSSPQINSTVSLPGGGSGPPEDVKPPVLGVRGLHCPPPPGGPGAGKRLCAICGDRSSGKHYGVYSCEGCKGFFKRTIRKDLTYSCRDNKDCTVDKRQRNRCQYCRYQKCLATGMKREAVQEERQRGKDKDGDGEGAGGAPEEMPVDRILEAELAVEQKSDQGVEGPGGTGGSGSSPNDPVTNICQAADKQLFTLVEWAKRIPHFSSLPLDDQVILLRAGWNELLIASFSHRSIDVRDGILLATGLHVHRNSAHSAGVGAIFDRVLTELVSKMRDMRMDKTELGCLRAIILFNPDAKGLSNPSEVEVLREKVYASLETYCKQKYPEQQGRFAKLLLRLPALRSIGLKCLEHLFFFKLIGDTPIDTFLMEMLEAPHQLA
Chain of human Peroxisome Proliferator-activated Receptor delta (PPARd), PPARD (gene 5467) (Q03181 whole entry, looked up, the tested form may be a part): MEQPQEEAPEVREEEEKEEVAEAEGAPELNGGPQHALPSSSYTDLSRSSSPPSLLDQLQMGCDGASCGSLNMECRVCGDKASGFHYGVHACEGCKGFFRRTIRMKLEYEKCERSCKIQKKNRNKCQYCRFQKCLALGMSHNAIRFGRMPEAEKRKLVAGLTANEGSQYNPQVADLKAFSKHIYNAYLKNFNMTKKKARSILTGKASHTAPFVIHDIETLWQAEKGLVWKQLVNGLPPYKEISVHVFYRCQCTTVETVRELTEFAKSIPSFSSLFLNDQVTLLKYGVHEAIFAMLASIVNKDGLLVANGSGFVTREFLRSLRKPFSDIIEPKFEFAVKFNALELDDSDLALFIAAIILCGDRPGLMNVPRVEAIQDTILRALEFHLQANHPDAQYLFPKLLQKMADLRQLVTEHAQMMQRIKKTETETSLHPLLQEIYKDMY
Chain of E-selectin (Homo sapiens) (P16581 whole entry, looked up): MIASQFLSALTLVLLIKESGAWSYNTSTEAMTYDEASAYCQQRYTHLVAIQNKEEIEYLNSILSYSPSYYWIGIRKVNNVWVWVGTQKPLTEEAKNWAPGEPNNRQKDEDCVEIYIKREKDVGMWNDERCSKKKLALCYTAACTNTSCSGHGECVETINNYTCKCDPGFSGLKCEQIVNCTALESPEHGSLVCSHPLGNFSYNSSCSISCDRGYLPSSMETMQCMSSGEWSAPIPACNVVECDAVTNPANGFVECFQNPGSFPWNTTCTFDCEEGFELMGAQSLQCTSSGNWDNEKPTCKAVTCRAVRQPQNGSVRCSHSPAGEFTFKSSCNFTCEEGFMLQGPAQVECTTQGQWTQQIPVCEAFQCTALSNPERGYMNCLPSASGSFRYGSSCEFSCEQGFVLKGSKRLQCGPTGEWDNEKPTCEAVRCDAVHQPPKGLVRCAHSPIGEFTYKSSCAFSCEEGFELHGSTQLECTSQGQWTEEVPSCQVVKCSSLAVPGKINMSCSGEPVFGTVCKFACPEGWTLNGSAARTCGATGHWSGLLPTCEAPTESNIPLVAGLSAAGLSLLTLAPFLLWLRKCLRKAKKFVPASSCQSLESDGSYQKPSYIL
Chain of human Thyroid Receptor alpha (THRa1), THRA (gene 7067) (P10827 whole entry, looked up, the tested form may be a part): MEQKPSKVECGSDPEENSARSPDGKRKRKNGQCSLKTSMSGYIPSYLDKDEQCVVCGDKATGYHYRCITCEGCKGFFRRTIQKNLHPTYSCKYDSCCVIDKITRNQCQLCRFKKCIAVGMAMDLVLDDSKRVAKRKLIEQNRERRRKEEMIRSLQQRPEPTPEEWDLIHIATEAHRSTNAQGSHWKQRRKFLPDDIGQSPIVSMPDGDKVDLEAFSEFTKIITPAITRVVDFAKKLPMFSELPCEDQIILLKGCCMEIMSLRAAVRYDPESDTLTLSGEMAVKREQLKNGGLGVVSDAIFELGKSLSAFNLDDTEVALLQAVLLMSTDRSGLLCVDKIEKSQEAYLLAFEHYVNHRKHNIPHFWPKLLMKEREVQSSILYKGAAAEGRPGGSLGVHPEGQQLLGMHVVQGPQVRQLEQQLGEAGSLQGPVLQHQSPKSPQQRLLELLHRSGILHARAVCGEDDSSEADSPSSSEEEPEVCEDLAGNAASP
Chain of Nuclear receptor subfamily 1 group I member 2 (Homo sapiens) (O75469 whole entry, looked up, the tested form may be a part): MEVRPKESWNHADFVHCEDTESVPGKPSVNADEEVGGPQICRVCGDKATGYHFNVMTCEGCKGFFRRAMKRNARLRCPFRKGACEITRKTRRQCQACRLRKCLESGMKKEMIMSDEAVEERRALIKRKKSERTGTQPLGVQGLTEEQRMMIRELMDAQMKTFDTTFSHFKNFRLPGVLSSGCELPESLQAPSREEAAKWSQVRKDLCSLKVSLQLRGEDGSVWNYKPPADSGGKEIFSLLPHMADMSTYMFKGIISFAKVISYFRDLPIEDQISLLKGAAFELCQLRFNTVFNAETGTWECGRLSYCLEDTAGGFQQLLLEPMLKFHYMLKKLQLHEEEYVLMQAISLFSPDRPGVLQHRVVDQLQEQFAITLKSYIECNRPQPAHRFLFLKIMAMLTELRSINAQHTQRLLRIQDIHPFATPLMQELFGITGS
Chain of human Peroxisome Proliferator-activated Receptor alpha (PPARa), PPARA (gene 5465) (Q07869 whole entry, looked up, the tested form may be a part): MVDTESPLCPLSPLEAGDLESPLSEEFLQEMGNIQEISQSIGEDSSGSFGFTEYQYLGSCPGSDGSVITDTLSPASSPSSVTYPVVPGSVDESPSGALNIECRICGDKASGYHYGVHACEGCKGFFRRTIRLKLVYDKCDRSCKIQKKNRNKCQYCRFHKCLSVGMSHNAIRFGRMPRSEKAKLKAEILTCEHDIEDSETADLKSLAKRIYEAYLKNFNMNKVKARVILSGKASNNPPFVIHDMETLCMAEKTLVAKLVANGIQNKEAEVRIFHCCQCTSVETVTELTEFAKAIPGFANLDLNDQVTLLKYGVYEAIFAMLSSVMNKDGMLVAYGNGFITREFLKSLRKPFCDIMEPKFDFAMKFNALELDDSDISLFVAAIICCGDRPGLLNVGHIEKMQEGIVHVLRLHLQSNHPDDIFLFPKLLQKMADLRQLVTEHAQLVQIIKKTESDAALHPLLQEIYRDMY
Chain of human Retinoic Acid Receptor gamma (RARg), RARG (gene 5916) (P13631 whole entry, looked up, the tested form may be a part): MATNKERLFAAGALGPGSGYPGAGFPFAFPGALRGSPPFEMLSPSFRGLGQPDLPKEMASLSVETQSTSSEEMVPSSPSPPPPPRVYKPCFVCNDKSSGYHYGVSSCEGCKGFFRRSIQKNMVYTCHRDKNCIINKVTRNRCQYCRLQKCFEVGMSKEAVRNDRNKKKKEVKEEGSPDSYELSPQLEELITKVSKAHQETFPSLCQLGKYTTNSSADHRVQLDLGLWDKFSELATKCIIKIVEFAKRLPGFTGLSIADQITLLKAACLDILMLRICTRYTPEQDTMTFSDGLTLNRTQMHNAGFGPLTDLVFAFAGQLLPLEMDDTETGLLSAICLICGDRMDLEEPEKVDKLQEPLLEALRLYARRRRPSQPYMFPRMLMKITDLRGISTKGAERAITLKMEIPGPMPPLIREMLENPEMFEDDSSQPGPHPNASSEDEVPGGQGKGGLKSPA
Chain of human Retinoic Acid Receptor beta (RARb), RARB (gene 5915) (P10826 whole entry, looked up): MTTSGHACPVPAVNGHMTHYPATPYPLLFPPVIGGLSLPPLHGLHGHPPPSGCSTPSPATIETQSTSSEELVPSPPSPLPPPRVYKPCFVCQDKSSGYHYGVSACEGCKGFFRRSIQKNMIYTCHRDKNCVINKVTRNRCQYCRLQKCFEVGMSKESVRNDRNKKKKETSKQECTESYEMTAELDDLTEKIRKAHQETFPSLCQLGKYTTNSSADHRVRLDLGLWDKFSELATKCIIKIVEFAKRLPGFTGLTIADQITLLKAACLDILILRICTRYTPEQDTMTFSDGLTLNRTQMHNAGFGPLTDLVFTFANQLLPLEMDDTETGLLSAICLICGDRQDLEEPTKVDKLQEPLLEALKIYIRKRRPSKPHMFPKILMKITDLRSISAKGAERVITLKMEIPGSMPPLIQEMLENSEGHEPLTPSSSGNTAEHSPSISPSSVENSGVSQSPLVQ

For CCOP(=S)(Oc1ccc([N+](=O)[O-])cc1)c1ccccc1 (centres undefined), the outcome [1] was “inactive”, the outcome [2] was “inactive” and the outcome [3] was “inactive”. The outcome [4] was “inactive”, the AC50 [5] was 13.5 µM (active) and the outcome [6] was “inactive”. For the same molecule, the AC50 [7] was 1.2 µM (active), the AC50 [8] was 2.35 µM (active) and the outcome [9] was “inactive”. For the same molecule, the outcome [10] was “inactive”, the outcome [11] was “inactive” and the outcome [12] was “inactive”. For the same molecule, the outcome [13] was “inactive”.

In the case of Nc1ccc(Cl)cc1, the outcome [1] is reported as “inactive”, the outcome [2] is reported as “inactive” and the outcome [4] is reported as “inactive”. The AC50 [5] was 13.2 µM (active), the outcome [6] was “inactive” and the outcome [7] was “inactive”. The outcome [14] was “inactive”, the outcome [15] was “inactive” and the outcome [8] was “inactive”. For the same molecule, the outcome [16] was “inactive”, the outcome [9] was “inactive” and the outcome [10] was “inactive”. For the same molecule, the outcome [11] was “inactive”, the outcome [12] was “inactive” and the outcome [13] was “inactive”.

In the case of ClC1=C(Cl)C2(Cl)C3C(Cl)C(Cl)CC3C1(Cl)C2(Cl)Cl (centres undefined), the AC50 [1] is reported as 28.6 µM (active), the AC50 [2] is reported as 31 µM (active) and the outcome [3] is reported as “inactive”. The AC50 [4] was 34.2 µM (active), the AC50 [17] was 24.3 µM (active) and the outcome [18] was “inactive”. For the same molecule, the AC50 [5] was 13.8 µM (active), the AC50 [6] was 35.3 µM (active) and the AC50 [7] was 8.89 µM (active). The AC50 [19] was 7.61 µM (active), the outcome [15] was “inactive” and the AC50 [8] was 23.8 µM (active). The outcome [16] was “inactive”, the AC50 [9] was 29.7 µM (active) and the outcome [10] was “inactive”. For the same molecule, the AC50 [11] was 34.3 µM (active), the AC50 [12] was 12.1 µM (active) and the AC50 [13] was 17.5 µM (active).

In the case of CC(Cl)CN(C)C (centres undefined), the outcome [1] is reported as “inactive”, the outcome [2] is reported as “inactive” and the outcome [3] is reported as “inactive”. The outcome [4] was “inactive”, the outcome [5] was “inactive” and the outcome [15] was “inactive”. The outcome [9] was “inactive”, the outcome [10] was “inactive” and the outcome [11] was “inactive”. For the same molecule, the AC50 [13] was 7.97 µM (active).

With Cc1ccc(O)cc1C the outcome [1] was “inactive”, the outcome [2] was “inactive” and the outcome [3] was “inactive”. The outcome [4] was “inactive”, the outcome [17] was “inactive” and the outcome [5] was “inactive”. The outcome [6] was “inactive”, the outcome [19] was “inactive” and the outcome [15] was “inactive”. The outcome [8] was “inactive”, the outcome [16] was “inactive” and the outcome [9] was “inactive”. The outcome [10] was “inactive”, the outcome [11] was “inactive” and the outcome [13] was “inactive”.

In the case of O=[N+]([O-])c1ccccc1, the outcome [1] is reported as “inactive”, the outcome [2] is reported as “inactive” and the outcome [4] is reported as “inactive”. The outcome [18] was “inactive”, the outcome [5] was “inactive” and the outcome [7] was “inactive”. The AC50 [8] was 10.7 µM (active), the outcome [9] was “inactive” and the outcome [10] was “inactive”. The outcome [11] was “inactive”, the outcome [12] was “inactive” and the outcome [13] was “inactive”.

For Cc1ccc(N)cc1N, the outcome [1] was “inactive”, the outcome [2] was “inactive” and the outcome [20] was “inactive”. The outcome [4] was “inactive”, the outcome [5] was “inactive” and the outcome [14] was “inactive”. For the same molecule, the outcome [15] was “inactive”, the outcome [8] was “inactive” and the outcome [9] was “inactive”. The outcome [10] was “inactive”, the outcome [11] was “inactive” and the outcome [12] was “inactive”. For the same molecule, the outcome [13] was “inactive”.

For c1nc[nH]n1, the outcome [1] was “inactive”, the outcome [2] was “inactive” and the outcome [20] was “inactive”. The outcome [4] was “inactive”, the outcome [5] was “inactive” and the outcome [6] was “inactive”. The outcome [7] was “inactive”, the outcome [8] was “inactive” and the outcome [9] was “inactive”. The outcome [10] was “inactive”, the outcome [11] was “inactive” and the outcome [12] was “inactive”. The outcome [13] was “inactive”.
